The record followed here is ChEMBL document CHEMBL4513216, “Probing the Open Global Health Chemical Diversity Library for Multistage-Active Starting Points for Next-Generation Antimalarials” (ACS Infect Dis, 2020).

About 8,600 (12%) of roughly 69,000 compounds showed an effect of 50% or more. The sample as a whole holds a higher share of strong results than the screen did.

The test concerns Plasmodium berghei. Nature of the test: Screen against P. berghei liver stage (PbLuc), transformed with Luciferase, at 10uM. In kind it is functional, HepG2. The settings on record: tested at 10 uM.
`O=C(CCN1CCCC1c1cccc2c1OCCO2)N1CCCCC1` (stereo unspecified): the INHIBITION is reported as 40.6%.
Regarding `O=C(NCCNc1ncccn1)C1CC(=O)N(CC(F)(F)F)C1` (stereo unspecified), the INHIBITION is listed as 19.5%.
As for `Cc1cnc(CCNC(=O)C2CN(C(=O)Cc3ccc(F)cc3)C2)s1`, the INHIBITION is given as -3.15%.
Regarding `CCn1ccc(-c2nnc(SCC(=O)Nc3ccc(C)cc3)n2CC)n1`, the INHIBITION was 7.38%.
Then `COc1ccc(C2OC(COc3ccc(C)cc3)=NN2C(C)=O)cc1` (stereo unspecified), with -13.6%; and `Cn1cnnc1C1CCCN(C(=O)c2ccccn2)C1` (stereo unspecified), with 13.6%; and `CN1CC2(CCCN(Cc3nnc(-c4cccc(F)c4)o3)C2)OC1=O` (stereo unspecified), with 19.4%.
The same measure for `CS(=O)(=O)N1CCN(C(=O)C2CSCCC(=O)N2)CC1` (stereo unspecified): 60%; for `CNc1nc(C)cc(NC2CCCN(C3Cc4ccccc4C3)C2)n1` (stereo unspecified): 83.9%.
With `N#Cc1c(CN2CCCC2Cn2cncn2)cn2ccccc12` (stereo unspecified), the INHIBITION was found to be -36%.
For `Fc1ccc2[nH]c(C3CCCN3CCc3ccccn3)nc2c1` (stereo unspecified), the INHIBITION is listed as 21.8%.
Then `Cc1cc(-c2nccs2)nc(C2CCN(Cc3cccs3)CC2)n1`, with 50.8%; and `CCCOC(=O)c1ccc(-c2ccc(/C=C3\C(=O)NC(=N)N3C)o2)cc1`, with -18%; and `NC1(CNC(=O)c2cc3ccccc3[nH]2)CCCC1`, with -8.28%.
As to `O=C1COC2(CCN(c3ncccn3)CC2)CN1`, the INHIBITION stood at 70%.
The same measure for `CCS(=O)(=O)N1Cc2nccn2CC(Cn2cccn2)C1` (stereo unspecified): 37.5%; for `COc1ccc(-c2cc(C3CCOC3)c(C#N)c(N)n2)cn1` (stereo unspecified): 6.69%.
As for `O=C(c1cc(-n2cnnn2)ccc1Cl)N1CCOCC1`, the INHIBITION is 30.8%.
Consider `CCc1cccc(-n2nnc(C(=O)O)c2-c2ccncc2)c1`, for which the INHIBITION is 45.8%.
With `Cc1cn(-c2ccccc2)nc1NS(=O)(=O)c1ccc(C(=O)O)cc1`, the INHIBITION is on record as 20.9%.
Regarding `CSc1nnc(C2CCN(C(=O)N3CCCC3)CC2)n1C(C)C`, the INHIBITION is 20.09%.
Regarding `CC(C)[C@H](NS(C)(=O)=O)C(=O)NCc1cc(-c2ccco2)nn1C`, the INHIBITION came to 54.5%.
As to `CCC(Nc1nc(C(C)C)nc2c1cnn2C)c1ccncc1` (stereo unspecified), the INHIBITION stood at 48%.
The same measure for `CN(Cc1ccco1)[C@@H]1CN(Cc2ccncc2)C[C@@H]2CCCO[C@@H]21`: 23.5%; for `CC(C)[C@@H]1CN(Cc2cnc(C3CCCCC3)nc2)C[C@H]1C(=O)O`: 13.5%.
Take `CC(C(=O)NCCN1CCCCC1)n1cncn1` (stereo unspecified): the INHIBITION is given as -5.07%.
Regarding `CC(NC(=O)Nc1nccs1)c1cccnc1` (stereo unspecified), the INHIBITION was found to be 54.8%.
The same measure for `COC[C@@]12CC[C@@H](N3CCOCC3)C[C@H]1CCN(c1ccc(Cl)cn1)C2`: 16.7%.
As to `O=C(CCN1CCOC1=O)N(Cc1ccncc1)CC1CCCO1` (stereo unspecified), the INHIBITION is 15.7%.
Then `O=C(Cc1ccc2c(c1)OCO2)N1CCN(c2ccncc2)CC1`, with 49%.
With `Cc1nc2cc(CNC(=O)C3CC(=O)N(C4CCCC4)C3)ccc2n1C` (stereo unspecified), the INHIBITION was 53.7%.
With `Cc1cc(NC(=O)CN2CCCC2Cn2nc(C)nc2C)n(C)n1` (stereo unspecified), the INHIBITION was determined as 38.8%.
`COC(=O)c1cccc(C(=O)NCc2ccc(C)o2)n1`: the INHIBITION is listed as 39.1%.
As to `CC(C)N1c2sc(-c3ccsc3)nc2CC1C(=O)NC1CCCC1` (stereo unspecified), the INHIBITION is listed as 47.5%.
As for `Cc1c(C)n(CC(O)CN2CCN(CCO)CC2)c2c(Cl)cccc12` (stereo unspecified), the INHIBITION was 28.6%.
As to `O=C(Nc1ccncc1)N(CCO)Cc1ccsc1`, the INHIBITION is reported as -42.2%.
The same measure for `O=C(O)c1cc(-c2ccoc2)cc(S(=O)(=O)NC2CC2)c1`: 27.6%; for `CC(C)NC(=O)N1CCC2(CC(=O)N(c3cccc(C#N)c3)C2)C1` (stereo unspecified): 66.5%.
On to `CN1CCOC(CN(C(=O)CCc2cnn(C)c2)c2nccs2)C1` (stereo unspecified), for which the INHIBITION turned out to be 62.6%.
The same measure for `CCCNCc1ccc(-c2cc(N)nc3[nH]ccc23)cc1`: 19.7%; for `Cc1noc(C)c1CC(=O)NCCN1CCN(S(C)(=O)=O)CC1`: -47.8%; for `CC(C)c1cc(NCC(O)CO)n2nccc2n1` (stereo unspecified): 36.8%.
Consider `COc1ccc(C(=O)C2CCCN(c3cnccn3)C2)c(C)c1` (stereo unspecified), for which the INHIBITION is 25.5%.
For `N#Cc1ccc(CN(CCF)Cc2cccc(F)c2)cc1`, the INHIBITION was determined as 37.9%.
Regarding `Cc1ccc(CN2CC(C(=O)Nc3ccccc3)C3(CCOCC3)C2)o1` (stereo unspecified), the INHIBITION was -24.9%.
For `Cc1cccc(C2(CNC(=O)CCN3C(=O)CCC3=O)CCCC2)c1`, the INHIBITION is recorded as 36.4%.
With `CSc1cccc(CN(C)C(=O)Cn2ncc(N(C)C)cc2=O)c1`, the INHIBITION is on record as 4.64%.
As to `CCC(CC)c1cc(CNC(=O)N2CCCC(c3ncc[nH]3)C2)on1` (stereo unspecified), the INHIBITION is -1.79%.
Turning to `CC(C)c1cc(N2CCC(NS(C)(=O)=O)C2)nc(C(C)C)n1` (stereo unspecified), the INHIBITION is reported as 49.6%.
Turning to `Fc1ccc(OCCCNC2=NCCN2)cc1`, the INHIBITION is reported as 54.4%.
On to `Cc1oc(-c2ccco2)nc1CNC1CCCN(c2cccnn2)C1` (stereo unspecified), for which the INHIBITION is reported as -21.55%.
Consider `Cc1cc(-c2cnn(CCNC(=O)Cc3ccccn3)c2C2CC2)on1`, for which the INHIBITION is on record as 60.4%.
As for `c1csc(CN2C[C@H](OCC3CC3)[C@H]3COC[C@H]32)n1`, the INHIBITION was 12.6%.
`CC(C)(CO)Nc1cc(-c2cn[nH]c2)ncn1`: the INHIBITION is reported as 56%.
With `CN1CCN(C(=O)c2cc(C#N)cs2)c2ccccc2C1`, the INHIBITION was -91.4%.
For the compound `CN(C)c1cccc(C2CCN(c3ncccn3)CC2)n1`, the INHIBITION amounted to 48%.
As for `Cc1cc(C(=O)N2CC[C@@H]3CN(CCC(C)C)S(=O)(=O)[C@@H]3CC2)no1`, the INHIBITION is 6.27%.
For `CC(C)NC(=O)C1CCC2(CCN(Cc3cnn(C)c3)CC2)C1` (stereo unspecified), the INHIBITION turned out to be -13.7%.
`CC(C)c1nsc(N2CCS(=O)(=O)CC2)n1`: the INHIBITION is recorded as -16.3%.
Then `c1ncc2c(n1)CN(CC1CCCCO1)CC2` (stereo unspecified), with 87.1%; and `Cc1cnn(CC2CCCCN2CCCS(=O)(=O)N(C)C)c1` (stereo unspecified), with 13.3%; and `CCc1ccsc1C(=O)N1CCN(CC(C)O)CC1` (stereo unspecified), with -27.8%.
Consider `CC(C)Nc1cc(N2CCC(n3cc(C4CC4)nn3)CC2)ncn1`, for which the INHIBITION is given as 24.7%.
`Cc1ccc(N2CC[C@H](OCC3CC3)[C@@H]2Cc2ccncc2)nn1`: the INHIBITION is on record as 27.5%.
The same measure for `Cc1noc(C)c1CN1CC2(CCCCN2C)CC1=O` (stereo unspecified): 39.3%.
In the case of `CCN1CCC2(C=C(C(=O)NC3CC3)c3ccccc32)CC1`, the INHIBITION is recorded as 12.4%.
Take `COCC(=O)N1CCC(c2c(C(=O)N(C)C)sc3ncccc23)C1` (stereo unspecified): the INHIBITION was determined as 9.54%.
Then `CN1CCN(S(=O)(=O)c2ccc(Sc3nccn3C)nc2)CC1`, with 46.1%.
Regarding `O=C([C@@H]1CCCN1c1nccc(Nc2ccccc2)n1)N1CCCCC1`, the INHIBITION stood at 78.7%.
For `CN(C)S(=O)(=O)N1CCC2(COCc3cnc(NCC4CC4)nc32)C1` (stereo unspecified), the INHIBITION is 62.8%.
With `O=C(Nc1ccc(OC2CCCC2)cc1)C1CCCN1c1nccs1` (stereo unspecified), the INHIBITION turned out to be 2.625%.
Consider `O=C(CC1=CCCCC1)N1CCC(Cn2cc(CCO)nn2)CC1`, for which the INHIBITION is listed as 58.5%.
Consider `CN1CCC(Cc2noc(CC3CC3)n2)CC1`, for which the INHIBITION is 48.8%.
With `O=S(=O)(Cc1ccccc1Cl)CC(O)CO` (stereo unspecified), the INHIBITION is listed as 27%.
Consider `NC(=O)c1cc(C2CCCN(CCCOc3ccc(F)cc3)C2)n[nH]1` (stereo unspecified), for which the INHIBITION was 14.22%.
Regarding `CCNc1nc(N(C)C)nc(-n2cnc(SC)n2)n1`, the INHIBITION is 46.1%.
Regarding `CC(C)c1nc(CN2CCCCC2)cs1`, the INHIBITION was 47.9%.
The same measure for `CCCS(=O)(=O)N1CCC2(CC1)CC(=O)N(Cc1cc(F)cc(F)c1)C2`: 17.1%; for `CC(=O)N(Cc1ncc(C)o1)C1CCN(Cc2sc(C)nc2C)C1` (stereo unspecified): -2.19%; for `COCCN1C[C@@H]2[C@@H](OC)CCN(Cc3ccco3)[C@@H]2C1`: 22.2%.
On to `Cc1nc(N)cc(NCc2csc(N(C)C)n2)n1`, for which the INHIBITION turned out to be -84.1%.
Regarding `CN(C)c1cccc(C(=O)Nc2cn(C)c(=O)n(C)c2=O)c1`, the INHIBITION turned out to be 31.2%.
For `CCS(=O)(=O)N(C)CCCNC(=O)c1cc(Cl)cc2cccnc12`, the INHIBITION was 37.9%.
For `CS(=O)(=O)NCc1cnc2n1CCN(Cc1ccco1)CC2`, the INHIBITION is given as 38.5%.
For the compound `CNC(=O)c1cccc(Nc2cnn(C)c2)c1`, the INHIBITION is given as 23.6%.
In the case of `Cc1ncc(-c2ccnc(N3CCC[C@@H]3CO)n2)c(-c2cccnc2)n1`, the INHIBITION was 20.4%.
On to `CC(C)CS(=O)(=O)N1CCC2(CC1)CCn1c(-c3cnn(C)c3)cnc12`, for which the INHIBITION came to 5.41%.
Then `Cc1cc(=O)n2ncnc2n1CC(O)c1cc(F)ccc1F` (stereo unspecified), with -4.74%.
In the case of `O=C(CCS(=O)(=O)c1ccccc1)N1CCCC(n2cccn2)C1` (stereo unspecified), the INHIBITION is 34.5%.
Then `CCN(CC1CN(Cc2nc(C3CC3)no2)CCO1)c1cccnn1` (stereo unspecified), with 87.6%; and `Cc1ccc(C(C)NCc2c(C(C)C)nn(C)c2N2CCOCC2)o1` (stereo unspecified), with 7.27%; and `CCn1cc(-c2nn3c(C(F)(F)F)nnc3s2)c(C)n1`, with 4.12%.
The same measure for `Cc1cnn(CC2CCCCN2C(=O)CCCc2nc(C)no2)c1` (stereo unspecified): 11.3%; for `O=C(c1c[nH]cn1)N1CCC(F)(F)C2(CCN(c3ncccn3)C2)C1` (stereo unspecified): 2.41%.
For the compound `CS(=O)(=O)c1cn[nH]c1C1CCCN1C(=O)c1cccnc1` (stereo unspecified), the INHIBITION is given as 24.4%.
In the case of `Cc1nc(CN2CCCc3cc(OC(F)(F)F)ccc32)oc1C`, the INHIBITION stood at 37.9%.
Take `NC(=O)c1cnn2c1NCC(CNC1(c3ccccc3)CCC1)C2` (stereo unspecified): the INHIBITION is given as 33.7%.
Then `COc1ccc(C)cc1C(=O)N1CCCC(n2nc(C)nc2C)C1` (stereo unspecified), with -9.37%; and `COCCN(Cc1ccccn1)C(=O)CC1OCCc2ccccc21` (stereo unspecified), with 10.9%; and `Cn1c(NCC(O)c2ccc(Cl)cc2)c(C#N)c(=O)n(C)c1=O` (stereo unspecified), with 19.4%.
Turning to `O=C(c1ccc[nH]1)N1CCc2nnc(Cn3cccc3)n2CC1`, the INHIBITION came to -6.25%.
`CS(=O)(=O)N1C[C@H]2CNC[C@@]2(C(=O)NCCOc2ccccc2)C1`: the INHIBITION was 18.6%.
With `O=c1[nH]c(CCN2CCCC2Cn2cccn2)nc2ccccc12` (stereo unspecified), the INHIBITION is 14.4%.
`CCn1ccc2ccc(CN3CCCC3c3nc(C(C)C)no3)cc21` (stereo unspecified): the INHIBITION is given as 61.2%.
For `COc1ccc(COCC(O)CNC(=O)c2ccc(C)c(F)c2)cc1` (stereo unspecified), the INHIBITION is recorded as 52.3%.
As for `COCCCN(Cc1cnc(N2CCCC2)nc1)C1CCN(C)CC1`, the INHIBITION is listed as 10.3%.
